Results on four molecules are retold here after the supplement of paper PMC8728848.

Only a selection was taken, and the strongest signals are over-represented in it overall.

Holding throughout (assay): glycan array binding signal (z-score within array); higher = stronger binding
Holding throughout (conditions): glycan notation: IUPAC condensed, linker removed

The target in experiment [1] is Glc(a1-6)Glc(a1-6)Glc(a1-6)Glc(a1-6)Glc(a1-6)Glc(a1-6)Glc(a1-6)Glc. The method, boiled down: (§1)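 The binding signal is a Z-score computed within each array. Data were drawn from 3228 arrays in the Consortium for Functional Glycomics database, restricted to those with a known protein sequence. Scores were averaged over arrays of the same protein sequence at different concentrations or buffers, and over linkers, and negative values can be taken as non-binding.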

The target in experiment [2] is Glc(b1-2)Glc(b1-2)Glc(b1-2)Glc(b1-2)Glc(b1-2)Glc(b1-2)Glc(b1-2)Glc. The method, boiled down: as §1
Experiment [3] deals with Glc(b1-2)Glc(b1-2)Glc(b1-2)Glc(b1-2)Glc(b1-2)Glc(b1-2)Glc(b1-2)Glc(b1-2)Glc(b1-2)Glc(b1-2)Glc. The gist of the method: as §1
In experiment [4] the target is Glc(b1-2)Glc(b1-2)Glc(b1-2)Glc(b1-2)Glc(b1-2)Glc(b1-2)Glc(b1-2)Glc(b1-2)Glc(b1-2)Glc(b1-2)Glc(b1-2)Glc(b1-2)Glc. The method, boiled down:
as §1

In experiment [5] the target is Glc(b1-3)Glc(b1-3)Glc(b1-3)Glc(b1-3)Glc(b1-3)Glc(b1-3)Glc(b1-3)Glc(b1-3)Glc(b1-3)Glc(b1-3)Glc. The method, boiled down:
as §1

Experiment [6] addresses Glc(b1-3)Glc(b1-3)Glc(b1-3)Glc(b1-3)Glc(b1-3)Glc(b1-3)Glc(b1-3)Glc(b1-3)Glc(b1-3)Glc(b1-3)Glc(b1-3)Glc. The gist of the method:
as §1

The target in experiment [7] is Glc(b1-3)Glc(b1-3)Glc(b1-3)Glc(b1-3)Glc(b1-3)Glc(b1-3)Glc(b1-3)Glc(b1-3)Glc(b1-3)Glc(b1-3)Glc(b1-3)Glc(b1-3)Glc. The gist of the method:
as §1

The target of experiment [8] is Glc(b1-3)Glc(b1-3)Glc(b1-3)[Glc(b1-6)]Glc(b1-3)Glc(b1-3)Glc(b1-3)Glc(b1-3)[Glc(b1-6)]Glc(b1-3)Glc. The method, boiled down:
as §1

In the next experiment the target is Glc(b1-3)Glc(b1-4)Glc. The gist of the method: as §1
The target in experiment [9] is Glc(b1-6)Glc(b1-6)Glc(b1-6)Glc(b1-6)Glc(b1-6)Glc(b1-6)Glc(b1-6)Glc(b1-6)Glc(b1-6)Glc(b1-6)Glc. The gist of the method:
as §1

For experiment [10], the target named is Man(b1-4)Man(b1-4)Man(b1-4)Man. The method, boiled down: as §1
Experiment [11] has as its target Glc(a1-3)Glc(a1-3)Glc(a1-3)Glc. The method, boiled down: as §1
For experiment [12], the target named is Glc(a1-4)Glc(a1-4)Glc(a1-4)Glc(a1-4)Glc(a1-4)Glc(a1-4)Glc(a1-4)Glc(a1-4)Glc(a1-4)Glc. The method, boiled down:
as §1

Experiment [13] deals with Glc(b1-3)Glc(b1-3)Glc(b1-3)Glc(b1-3)Glc(b1-3)Glc. The gist of the method: as §1
The target of experiment [14] is Glc(b1-4)Glc(b1-4)Glc(b1-4)Glc(b1-4)Glc(b1-4)Glc(b1-4)Glc. The method, boiled down:
as §1

For another experiment, the target named is Glc(a1-2)Glc. The gist of the method: as §1
Experiment [15] deals with Glc(a1-6)Glc(a1-6)Glc(a1-6)Glc(a1-6)Glc(a1-6)Glc. The gist of the method:
as §1

The target of a further experiment is Glc(b1-2)Glc(b1-2)Glc. The gist of the method:
as §1

Experiment [16] has as its target Glc(b1-2)Glc(b1-2)Glc(b1-2)Glc(b1-2)Glc(b1-2)Glc(b1-2)Glc(b1-2)Glc(b1-2)Glc. The method, boiled down: as §1
In experiment [17] the target is Glc(b1-3)Glc(b1-3)Glc(b1-3)Glc(b1-3)Glc(b1-3)Glc(b1-3)[Glc(b1-6)]Glc(b1-3)Glc(b1-3)Glc. The gist of the method: as §1
Experiment [18] concerns the target Glc(b1-4)Glc(b1-4)Glc(b1-3)Glc(b1-4)Glc(b1-4)Glc(b1-3)Glc. The method, boiled down:
as §1

Another experiment concerns the target Glc(b1-6)Glc(b1-6)Glc. The gist of the method:
as §1

In experiment [19] the target is Man(b1-4)Man(b1-4)Man(b1-4)Man(b1-4)Man. The method, boiled down:
as §1

Experiment [20] deals with Glc(a1-3)Glc(a1-3)Glc(a1-3)Glc(a1-3)Glc. The gist of the method: as §1
The target in experiment [21] is Glc(a1-3)Glc(a1-3)Glc(a1-3)Glc(a1-3)Glc(a1-3)Glc(a1-3)Glc(a1-3)Glc(a1-3)Glc(a1-3)Glc(a1-3)Glc(a1-3)Glc. The method, boiled down: as §1
In experiment [22] the target is Glc(b1-2)Glc(b1-2)Glc(b1-2)Glc. The gist of the method:
as §1

Experiment [23] has as its target Glc(b1-3)Glc(b1-3)[Glc(b1-6)]Glc(b1-3)Glc(b1-3)Glc(b1-3)Glc(b1-3)Glc(b1-3)Glc(b1-3)Glc. The method, boiled down:
as §1

A further experiment concerns the target Glc(b1-4)Glc(b1-4)Glc. The method, boiled down: as §1
The target of experiment [24] is Glc(b1-4)Glc(b1-4)Glc(b1-4)Glc(b1-4)Glc(b1-4)Glc(b1-4)Glc(b1-4)Glc. The gist of the method:
as §1

Experiment [25] deals with Glc(b1-6)Glc(b1-6)Glc(b1-6)Glc. The gist of the method:
as §1

In experiment [26] the target is Xyl(b1-4)Xyl(b1-4)Xyl(b1-4)Xyl(b1-4)Xyl(b1-4)Xyl. The method, boiled down: as §1

B1: Dectin-1 (Mus musculus), Q6QLQ4 (protein)
chain: EYGHNSGRNPEEKDNFLSRNKENHKPTESSLDEKVAPSKASQTTGGFSQPCLPNWIMHGKSCYLFSFSGNSWYGSKRHCSQLGAHLLKIDNSKEFEFIESQTSSHRINAFWIGLSRNQSEGPWFWEDGSAFFPNSFQVRNTAPQESLLHNCVWIHGSEVYNQICNTSSYSICEKEL
As to B1, the “glycan array binding signal (z-score)” value in [1] is -0.161; in [2], -0.206; in experiment [3], -0.206; in experiment [4] it was -0.182; in [5], 0.83; in experiment [6], 5.77. Further, the “glycan array binding signal (z-score)” value was 6.71 in experiment [7]; -0.182 in experiment [8]; -0.182 in the experiment with Glc(b1-3)Glc(b1-4)Glc; -0.13 in [9]; -0.038 in experiment [10].

B2: Lam16A (Thermotoga maritima), Q9WXN1 (protein)
chain: EQINNGTFDEPIVNDQANNPDEWFIWQAGDYGISGARVSDYGVRDGYAYITIADPGTDTWHIQFNQWIGLYRGKTYTISFKAKADTPRPINVKILQNHDPWTNYFAQTVNLTADWQTFTFTYTHPDDADEVVQISFELGEGTATTIYFDDVTVSPQ
As for B2, the “glycan array binding signal (z-score)” value was -0.373 in experiment [11]; -0.363 in experiment [12]; 1.79 in [13]; 3.64 in experiment [5]; 4.46 in [6]; 4.88 in experiment [7]. In addition, the “glycan array binding signal (z-score)” value in experiment [14] is -0.373.

B3: Cel5A (Clostridium thermocellum), P16218 (protein)
chain: AVGEKMLDDFEGVLNWGSYSGEGAKVSTKIVSGKTGNGMEVSYTGTTDGYWGTVYSLPDGDWSKWLKISFDIKSVDGSANEIRFMIAEKSINGVGDGEHWVYSITPDSSWKTIEIPFSSFRRRLDYQPPGQDMSGTLDLDNIDSIHFMYANNKSGKFVVDNIKLIGATSDPTPSIKHGDLNFDNAVNSTDLLMLKRYILKSLELGTSEQEEKFKKAADLNRDNKVDSTDLTILKRYLLKAISEIPI
For B3, the “glycan array binding signal (z-score)” value in the experiment with Glc(a1-2)Glc is -0.143; in experiment [15], -0.143; with Glc(b1-2)Glc(b1-2)Glc, -0.143; in experiment [16], -0.143; in experiment [17], 0.047; in [18], 4.62. In addition, the “glycan array binding signal (z-score)” value was -0.143 in the experiment with Glc(b1-6)Glc(b1-6)Glc and 0.04 in experiment [19].

B4: laminarinase (Bacillus halodurans), Q9KBL8 (protein)
chain: EETIELEGEVIPARLLSTKVKALNYDDYHNVLIDRCVEGGESIRGLGDGSWIAFHDINLEQPTNLLTVRAANENKQAVLEIRADRVDGPLVSQSVIPPTGGLQAWTTVTAQVNGETSEIRDLYLVFKGEFQLSWFSFS
Consider B4, for which the “glycan array binding signal (z-score)” value in experiment [20] is -0.688; in [21] it was -0.654; in experiment [22], 0.121; in experiment [16], 2.57; in experiment [6], 2.38; in [7], 2.46. Further, the “glycan array binding signal (z-score)” value in experiment [23] was 2.85; in the experiment with Glc(b1-4)Glc(b1-4)Glc it was -0.573; in [24], -0.428; in [25], -0.324; in experiment [26], -0.466.
